# Measured values reported in paper PMC4336329 (PLoS ONE, 2015).
# Out of some 310,000 compounds screened, about 14,000 (4.5%) showed an effect of 50% or more. Effects have a minus sign here. This excerpt belongs to a sample that is enriched for strong results.
# Biological target: human ether-à-go-go-related gene (hERG) potassium channel (human, UniProt Q12809)
# Test: primary screen, population patch clamp on CHO cells stably expressing hERG; higher = less effect of the substance
# 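Note: peak tail current of the secondary pulse compared with the same well before compound.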
# Sequence of human ether-à-go-go-related gene (hERG) potassium channel (Q12809 whole entry, looked up): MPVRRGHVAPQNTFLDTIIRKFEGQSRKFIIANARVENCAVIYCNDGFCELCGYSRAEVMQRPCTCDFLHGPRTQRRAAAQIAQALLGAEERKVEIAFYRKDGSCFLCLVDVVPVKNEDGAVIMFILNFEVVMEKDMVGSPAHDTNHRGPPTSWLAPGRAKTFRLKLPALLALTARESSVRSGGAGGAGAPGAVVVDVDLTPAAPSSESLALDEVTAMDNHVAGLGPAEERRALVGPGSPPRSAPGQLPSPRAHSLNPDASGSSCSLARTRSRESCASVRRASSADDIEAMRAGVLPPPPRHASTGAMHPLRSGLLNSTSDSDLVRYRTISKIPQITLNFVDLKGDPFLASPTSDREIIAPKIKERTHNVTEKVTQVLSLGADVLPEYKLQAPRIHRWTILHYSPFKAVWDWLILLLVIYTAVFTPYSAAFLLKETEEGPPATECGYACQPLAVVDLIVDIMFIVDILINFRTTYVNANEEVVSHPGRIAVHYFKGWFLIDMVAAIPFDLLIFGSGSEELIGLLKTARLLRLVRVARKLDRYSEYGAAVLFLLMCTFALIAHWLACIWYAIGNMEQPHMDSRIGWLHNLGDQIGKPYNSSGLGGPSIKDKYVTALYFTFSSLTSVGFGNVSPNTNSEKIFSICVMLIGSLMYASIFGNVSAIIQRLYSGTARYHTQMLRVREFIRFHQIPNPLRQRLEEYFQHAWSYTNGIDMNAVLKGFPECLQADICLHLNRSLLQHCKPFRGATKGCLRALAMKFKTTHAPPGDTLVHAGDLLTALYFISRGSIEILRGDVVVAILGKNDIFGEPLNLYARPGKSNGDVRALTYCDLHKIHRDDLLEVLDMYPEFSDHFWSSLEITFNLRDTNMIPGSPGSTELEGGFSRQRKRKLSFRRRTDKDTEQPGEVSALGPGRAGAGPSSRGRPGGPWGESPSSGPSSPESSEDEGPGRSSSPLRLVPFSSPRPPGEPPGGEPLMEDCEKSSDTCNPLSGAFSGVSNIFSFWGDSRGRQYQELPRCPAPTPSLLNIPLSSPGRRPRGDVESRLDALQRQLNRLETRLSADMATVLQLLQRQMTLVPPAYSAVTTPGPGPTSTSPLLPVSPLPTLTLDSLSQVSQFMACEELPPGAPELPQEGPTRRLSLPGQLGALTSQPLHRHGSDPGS
row,Structure (SMILES),"hERG current change (%, negative = inhibition) at 10uM [%]"
1,Cl.N=c1n(CCN2CCCCC2)c2ccccc2n1CC(O)c1ccc(Cl)c(Cl)c1 (centres unmarked),-105
2,C=CCn1c(SCC(=O)NC2CCCCC2)nnc1-c1ccc(OC)cc1,-12
3,CN1CCC(Oc2ccc(Sc3ccccc3)cc2)CC1.Cl,-67
4,Cc1ccc(OCCCN2CCCC2)c(C)c1.O=C(O)C(=O)O,-27.2
5,CC1CCC(NC(=O)CSc2nnnn2C)CC1 (centres unmarked),6.96
6,NC(=O)c1cc(S(=O)(=O)N2CCN(c3cccc(Cl)c3)CC2)cs1,28.1
7,CC(C)(C)NC(=O)N1CCC(CO)(Cc2ccccc2Cl)CC1,-4.82
8,CN1/C(=C\C=C(/C#N)C(=O)Nc2ccc(Cl)cc2)C(C)(C)c2ccccc21,13
9,C=C[C@@]1(C)CC(=O)[C@]2(O)[C@@]3(C)[C@@H](O)CCC(C)(C)[C@@H]3[C@H](OC(C)=O)[C@H](O)[C@@]2(C)O1,7.62
10,CCN(CC)CCNC(=O)c1ccc2c(c1)NC(=O)c1ccccc1S2,-31.9
11,O=C(Nc1cccnc1)/C(N=Nc1c(Cl)cccc1Cl)=C(\O)c1ccccc1,18.8
12,Cc1ccc(Cl)c(OCCN2CCc3ccccc3C2)c1.Cl,-9.17
13,Cc1cc(C)c(S(=O)(=O)N2CCCOC2CNC(=O)C(=O)NCc2cccnc2)c(C)c1 (centres unmarked),8.23
14,CN(C)c1ccc(/C=C2\SC(N3CCCCC3)=NC2=O)cc1,-21.8
15,O=C1N(Cc2cccnc2)C[C@@H]2C[C@@H](c3cccc(OC4CCCC4)c3)N3CCC[C@@]123,-69.5
16,CCN(C(=O)CSc1nc2ccccc2c(=O)n1-c1ccc(C)cc1)C1CCS(=O)(=O)C1 (centres unmarked),-11.6
17,Cc1cccc(N2CCN(C(=O)c3ccncc3)CC2)c1C,-37
18,Cc1ccccc1C(=O)Nc1ccccc1NC(=O)c1ccccc1Br,25.4
19,COc1ccc(CC(=O)Nc2cc(C)ccc2O)cc1OC,4.22

row,Structure (SMILES),"hERG current change (%, negative = inhibition) at 10uM [%]"
1,Cc1nnc(NC(=O)c2cc(-c3ccco3)nc3ccccc23)s1,2.18
2,Nn1c(SCc2ccc([N+](=O)[O-])cc2)nc2ccccc2c1=O,17.8
3,N/C(Cc1ccc([N+](=O)[O-])cc1)=N\OC(=O)COc1ccc2ccccc2c1,-14.4
4,O=C(N/N=C/c1ccncc1)C1CC1(c1ccccc1)c1ccccc1 (centres unmarked),-24.9
5,COc1cc(CNc2ncc(-c3ccc(Br)cc3)n2C)cc(OC)c1O.O=C(O)C(=O)O,-60.5
6,Cc1ccc(NC(=O)c2c(-c3ccccc3Cl)noc2C)nc1,1.56
7,Cc1cc(C)c(C)c(OCC(=O)N2CCN(c3ccccn3)CC2)c1,-33.6
8,Cl.c1ccc(CNc2nc(NCc3ccccc3)c3ccccc3n2)cc1,2.65
9,N=c1c(S(=O)(=O)c2ccc(Cl)cc2)cc2c(=O)n3ccccc3nc2n1CCc1ccccc1,4.68
10,COc1cc(OC)c(OC)cc1CNCCc1cccc(F)c1.O=C(O)C(=O)O,-15.2
11,O=C(CSc1ncnc2c1cnn2-c1cccc(Cl)c1)NCC1CCCO1 (centres unmarked),7.88
12,COc1cccc(C(=O)C2CCCN(Cc3cccc(C)n3)C2)c1 (centres unmarked),-53.4
13,COC(=O)c1cscc1NC(C)=O,20.7
14,CCN(CC)CCC(C)OC(c1ccccc1)c1ccccc1.O=C(O)CC(O)(CC(=O)O)C(=O)O (centres unmarked),-52.2
15,CC(C)CCNC(=O)C1CCN(Cc2cccc(OCc3ccccc3)c2)CC1.O=C(O)C(=O)O,-50.8
16,CCn1ccnc1CN(C)Cc1cn(-c2ccccc2)nc1-c1ccc(OC)cc1F,-44.9
17,Cc1ccccc1N1CCN(C2CCCN(C(=O)c3noc4c3CCCC4)C2)CC1 (centres unmarked),-63.5
18,O=C(CCN1CCN(S(=O)(=O)c2ccc(F)cc2)CC1)Nc1ccccc1F,-8.34
19,Cc1cc(C)c(N(C(=O)c2csnn2)C(C(=O)NC(C)(C)C)c2ccncc2)c(C)c1 (centres unmarked),9.01

row,Structure (SMILES),"hERG current change (%, negative = inhibition) at 10uM [%]"
1,C/C(=N/NC(=O)CN1CCN(S(=O)(=O)c2ccc(C)cc2)CC1)c1ccco1,-53.7
2,O=C(COC(=O)c1cc(S(=O)(=O)N2CCCC2)ccc1O)Nc1ccc(SC(F)F)cc1,-57.5
3,Cc1ccc(S(=O)(=O)N(C)c2ccc(C(=O)O)cc2)cc1,-17.1
4,O=C(CN1CCN(c2ccccc2)CC1)N1CCc2[nH]c3ccccc3c2C1,-26.9
5,O=C(N/N=C/C(Br)=C/c1ccccc1)C1CC1,32.2
6,COc1cc(OC)c(C2N(c3ccccn3)C(=O)C3CCCN32)cc1OC (centres unmarked),13.8
7,COc1ccc(-c2c(C#Cc3ccsc3)c3ccccc3n2C)cc1,-6.31
8,O=C(CN1CCN(c2ccc([N+](=O)[O-])cc2)CC1)Nc1ccccn1,-77.9
9,COc1cccc(OC)c1OCCCCN1CCC(Cc2ccccc2)CC1.O=C(O)C(=O)O,-81.9
10,CC1CCCCN1CCNC(=O)C1CCCN(c2ncnc3c2nc2n3CCCCC2)C1 (centres unmarked),-14.3
11,CCN1C(=O)CC(N2CCN(c3ccc(OC)cc3)CC2)C1=O (centres unmarked),-9.88
12,COc1cc(CCC(=O)Nc2ccc(C)c(S(=O)(=O)N3CCCCCC3)c2)cc(OC)c1OC,-6.5
13,COc1ccc(CNC(=O)CN2CCN(c3cccc(C)c3C)CC2)cc1,-8.46
14,COCCNC(=S)N/N=C/c1c2ccccc2cc2ccccc12,15.5
15,CC(C)(C)NC(=O)NC(=O)CN1C(=O)NC(C)(c2ccccc2)C1=O (centres unmarked),15.8
16,CCCC(=O)Nc1cccc(NC(=O)c2ccc3c(c2)OCCO3)c1,5.87
17,O=C(NCc1ccon1)C1CCC(=O)N(CCc2ccc(Cl)cc2)C1 (centres unmarked),-37.2
18,O=S(=O)(NCc1ccccn1)c1ccc2c(c1)OCCO2,10.5
